Source: PubChem BioAssay AID1159580 (chemical genetic matrix, 2015)
“And” between values parts separate entries of the source, which are not always exact repeats. Identical values can stand only once. The whole screen tested about 5,500 compounds, of which about 2,000 (36%) were called active. Another 18% or so got no clear call; they are omitted. Rule as the data show it: active = normalized growth mostly below about 0.91 (no sharp cut-off); inconclusive = no clear call, values can overlap the other calls; inactive = mostly above about 0.92. The list shows a part of the results.

Test: chemical genetic growth profiling, strain panel (AID 1159580);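 also: tested at 20 µM; growth read once vehicle control cultures reached saturation at 30 °C; 1 = growth at the plate median or of vehicle wells; lower values mean less growth of the strain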
Conditions: S. cerevisiae deletion strains, growth OD

Measured: normalized growth

NC(Cn1ccc(=O)c(O)c1)C(=O)O (configuration not stated)
inactive: locus YAL013W, strain DEP1, stronger effect = lower value 1.01 | locus YAL021C, strain ccr4, stronger effect = lower value 1 | locus YAL026C, strain drs2, stronger effect = lower value 1.04 | locus YAL030W, strain snc1, stronger effect = lower value 1.01 | locus YBL061C, strain skt5, stronger effect = lower value 1.03 | locus YBR009C, strain hhf1, stronger effect = lower value 0.992 | locus YBR021W, strain FUR4, stronger effect = lower value 1.01 | locus YBR023C, strain chs3, stronger effect = lower value 1.03 | locus YBR171W, strain sec66, stronger effect = lower value 1.03 | locus YBR229C, strain ROT2, stronger effect = lower value 1.02 | locus YBR231C, strain swc5, stronger effect = lower value 1.01 | locus YBR279W, strain paf1, stronger effect = lower value 1.03 | locus YCL011C, strain gbp2, stronger effect = lower value 1.03 | locus YCL016C, strain dcc1, stronger effect = lower value 1.04 | locus YCL029C, strain bik1, stronger effect = lower value 0.98 | locus YCL061C, strain MRC1, stronger effect = lower value 1.01 | locus YCL069W, strain vba3, stronger effect = lower value 1.01 | locus YCR088W, strain abp1, stronger effect = lower value 1.02 | locus YDL005C, strain med2, stronger effect = lower value 1.03 | locus YDL035C, strain GPR1, stronger effect = lower value 1.03 | locus YDL040C, strain nat1, stronger effect = lower value 1.02 | locus YDL074C, strain BRE1, stronger effect = lower value 1.03 | locus YDL101C, strain DUN1, stronger effect = lower value 1.02 | locus YDL134C, strain PPH21, stronger effect = lower value 1.01 | locus YDL185W, strain tfp1, stronger effect = lower value 0.978 | locus YDL192W, strain arf1, stronger effect = lower value 0.994 | locus YDR001C, strain nth1, stronger effect = lower value 1.02 | locus YDR069C, strain doa4, stronger effect = lower value 1.02 | locus YDR101C, strain arx1, stronger effect = lower value 1 | locus YDR137W, strain rgp1, stronger effect = lower value 1.05 | locus YDR150W, strain NUM1, stronger effect = lower value 1.01 | locus YDR159W, strain sac3, stronger effect = lower value 0.943 | locus YDR162C, strain NBP2, stronger effect = lower value 1.02 | locus YDR195W, strain ref2 1.01 | locus YDR297W, strain sur2, stronger effect = lower value 0.998 | locus YDR318W, strain mcm21, stronger effect = lower value 0.992 | locus YDR334W, strain swr1, stronger effect = lower value 1.02 | locus YDR335W, strain msn5, stronger effect = lower value 1.03 | locus YDR388W, stronger effect = lower value 0.993 | locus YDR392W, strain spt3, stronger effect = lower value 0.959 | locus YDR502C, strain sam2, stronger effect = lower value 1.01 | locus YEL003W, strain gim4, stronger effect = lower value 1 | locus YEL037C, strain rad23, stronger effect = lower value 1.02 | locus YEL061C, strain CIN8 (second series), stronger effect = lower value 1.03 | locus YEL061C, strain CIN8, stronger effect = lower value 1.01 | locus YER015W, strain faa2, stronger effect = lower value 1.01 | locus YER016W, strain bim1, stronger effect = lower value 1.05 | locus YER110C, stronger effect = lower value 0.969 | locus YER111C, strain swi4, stronger effect = lower value 1.02 | locus YER155C, strain BEM2 (second series), stronger effect = lower value 1.01 | locus YER155C, strain BEM2, stronger effect = lower value 1.01 | locus YER167W, strain BCK2, stronger effect = lower value 1.03 | locus YFR010W, strain ubp6, stronger effect = lower value 0.994 | locus YGL078C, strain dbp3, stronger effect = lower value 1.01 | locus YGL086W, strain mad1, stronger effect = lower value 1 | locus YGL167C, strain pmr1, stronger effect = lower value 1.02 | locus YGL173C, strain kem1, stronger effect = lower value 1 | locus YGL227W, strain vid30, stronger effect = lower value 1.05 | locus YGL240W, strain doc1, stronger effect = lower value 1 | locus YGL248W, strain PDE1, stronger effect = lower value 1.02 | locus YGL253W, strain hxk2, stronger effect = lower value 1.03 | locus YGR078C, strain PAC10, stronger effect = lower value 1.02 | locus YGR135W, strain pre9, stronger effect = lower value 1.02 | locus YGR229C, strain SMI1, stronger effect = lower value 1.02 | locus YGR252W, strain gcn5, stronger effect = lower value 1.07 | locus YHR013C, strain ard1, stronger effect = lower value 1.05 | locus YHR027C, strain rpn1, stronger effect = lower value 1.02 | locus YHR030C, strain SLT2, stronger effect = lower value 1.01 and 1.02 | locus YHR079C, strain IRE1 (second series), stronger effect = lower value 0.988 | locus YHR079C, strain IRE1, stronger effect = lower value 1.04 | locus YHR094C, strain hxt1, stronger effect = lower value 0.996 | locus YHR129C, strain ARP1, stronger effect = lower value 1.01 | locus YHR142W, strain chs7, stronger effect = lower value 1.03 | locus YHR200W, strain rpn10, stronger effect = lower value 0.991 | locus YIL066C, strain RNR3, stronger effect = lower value 1.02 | locus YIL073C, strain SPO22, stronger effect = lower value 0.978 | locus YIL125W, strain kgd1, stronger effect = lower value 1 | locus YIR030C, strain dcg1, stronger effect = lower value 0.986 | locus YJL092W, strain hpr5, stronger effect = lower value 1.01 | locus YJL095W, strain BCK1 (second series), stronger effect = lower value 1.03 | locus YJL095W, strain BCK1, stronger effect = lower value 1.02 and 1.01 | locus YJL115W, strain asf1, stronger effect = lower value 1.02 | locus YJL129C, strain trk1, stronger effect = lower value 1.03 | locus YJL134W, strain LCB3, stronger effect = lower value 1.01 | locus YJL154C, strain vps35, stronger effect = lower value 1.01 | locus YJL164C, strain tpk1, stronger effect = lower value 0.996 | locus YJL166W, strain qcr8, stronger effect = lower value 1.01 | locus YJL168C, strain set2, stronger effect = lower value 0.99 | locus YJL187C, strain SWE1 (second series), stronger effect = lower value 1.01 | locus YJL187C, strain SWE1, stronger effect = lower value 1.01 | locus YJR043C, strain POL32, stronger effect = lower value 1.01 | locus YJR066W, strain TOR1, stronger effect = lower value 0.98
